Data from PubChem BioAssay (Tox21).
Where “and” joins values, the source holds several entries; their conditions need not be identical. Equal entries are not always repeated. Records with an inconclusive call do not appear. A call without a number means that no potency is given here. Some compounds were tested as several samples or in several runs, with calls that do not always agree. Calls of active or inactive are those of the source. Unless noted, calls come from the whole dose curve; as a rule, active = well fitted curve in the direction sought with a large enough effect in the repeat runs; inconclusive = weak or mixed curves; inactive = no such curve, though single readings can be large; an effect the other way counts as inactive or inconclusive.

Columns and labels:
[1] = qHTS assay to identify small molecule agonists of H2AX - cell viability counter screen (AID 1224847; calls by dose curve; note: nearly all actives have a fitted effect of over 30% in size; note: potency is the fitted concentration of half-maximal effect)
Procedure, shortened: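 Viability of CHO-K1 (wild type) cells after 3 hr compound exposure was measured by CellTiter-Glo luminescence.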

[2] = A CellTox Green Cytotoxicity Assay to monitor cytotoxicity in HEK293 cells - 0 hour (AID 1224869); note: nearly all actives have a fitted effect of over 50% in size; note: potency is the fitted concentration of half-maximal effect
Procedure, shortened: (§1)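 Cytotoxicity was tracked continuously in HEK293 cells by a DNA-binding dye excluded from viable cells. Compounds were transferred in DMSO 5 h after seeding; fluorescence was recorded at intervals up to 40 h.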

[3] = A CellTox Green Cytotoxicity Assay to monitor cytotoxicity in HEK293 cells - 40 hour (AID 1224871); note: nearly all actives have a fitted effect of over 45% in size; note: potency is the fitted concentration of half-maximal effect
Procedure, shortened: as §1

[4] = A CellTox Green Cytotoxicity Assay to monitor cytotoxicity in HEK293 cells - 24 hour (AID 1224875); note: nearly all actives have a fitted effect of over 45% in size; note: potency is the fitted concentration of half-maximal effect
Procedure, shortened: as §1

[5] = A CellTox Green Cytotoxicity Assay to monitor cytotoxicity in HepG2 cells - 16 hour (AID 1224876); note: nearly all actives have a fitted effect of over 45% in size; note: potency is the fitted concentration of half-maximal effect
Procedure, shortened: (§2)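 Real-time, homogeneous cytotoxicity readout: dead-cell DNA staining by CellTox Green in HepG2 monolayers, fluorescence measured at timed intervals up to 40 h of continuous compound exposure.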

[6] = A CellTox Green Cytotoxicity Assay to monitor cytotoxicity in HEK293 cells - 32 hour (AID 1224881); note: nearly all actives have a fitted effect of over 40% in size; note: potency is the fitted concentration of half-maximal effect
Procedure, shortened: as §1

[7] = qHTS RealTime-Glo MT Cell Viability Assay in HepG2 cells - 24 hour (AID 1224867); note: nearly all actives have a fitted effect of over 50% in size; note: potency is the fitted concentration of half-maximal effect
Procedure, shortened: (§3)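 Tox21 10K library screened in qHTS format on HepG2 cells carrying RealTime-Glo reagents. Compounds were added after a 5 h preincubation, and the luminescent signal from continuous culture was measured repeatedly during 40 h treatment.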

[8] = qHTS RealTime-Glo MT Cell Viability Assay in HepG2 cells - 40 hour (AID 1224870); note: nearly all actives have a fitted effect of over 50% in size; note: potency is the fitted concentration of half-maximal effect
Procedure, shortened: (§4)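 HepG2 cells mixed with RealTime-Glo MT reagents (NanoLuc plus cell-permeant prosubstrate) were seeded at 600 cells/well, incubated 5 h at 37 C/5% CO2, then pinned with compounds in DMSO; nonlytic luminescence tracked viability during 40 h treatment.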

[9] = qHTS RealTime-Glo MT Cell Viability Assay in HEK293 cells - 16 hour (AID 1224872); note: nearly all actives have a fitted effect of over 50% in size; note: potency is the fitted concentration of half-maximal effect
Procedure, shortened: (§5)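 Luminescence generated by NanoLuc from substrate produced by living HEK293 cells served as the viability signal. Each value reflects the reading at its stated time point during continuous 40 h compound exposure at 37 C.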

[10] = qHTS RealTime-Glo MT Cell Viability Assay in HEK293 cells - 40 hour (AID 1224874); details: RealTime-Glo luminescence; max response: stronger effect = lower value; note: nearly all actives have a fitted effect of over 50% in size; note: potency is the fitted concentration of half-maximal effect
Procedure, shortened: (§6)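 Nonlytic bioluminescent viability monitoring. HEK293 at 600 cells/well with reagent; 5 h settle; compound transfer by pintool; plates held at 37 C and read at set time points.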

[11] = qHTS RealTime-Glo MT Cell Viability Assay in HepG2 cells - 32 hour (AID 1224877); note: nearly all actives have a fitted effect of over 55% in size; note: potency is the fitted concentration of half-maximal effect
Procedure, shortened: as §3

[12] = A CellTox Green Cytotoxicity Assay to monitor cytotoxicity in HepG2 cells - 24 hour (AID 1224878); note: nearly all actives have a fitted effect of over 45% in size; note: potency is the fitted concentration of half-maximal effect
Procedure, shortened: as §2

[13] = A CellTox Green Cytotoxicity Assay to monitor cytotoxicity in HepG2 cells - 40 hour (AID 1224879); note: nearly all actives have a fitted effect of over 40% in size; note: potency is the fitted concentration of half-maximal effect
Procedure, shortened: as §2

[14] = qHTS RealTime-Glo MT Cell Viability Assay in HEK293 cells - 0 hour (AID 1224880)
Procedure, shortened: as §6

[15] = qHTS assay to identify small molecule agonists of H2AX (AID 1224845; active = well fitted activation curve with a large enough effect in the signal ratio in the repeat runs, not every such curve was filed as active; the % refers to the signal ratio; note: potency is the fitted concentration of half-maximal effect)
Procedure, shortened: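 Wild-type CHO-K1 cells plated overnight, then exposed 3 hr at 37C to compounds at 15 concentrations (0.76% DMSO). Lysed, then HTRF anti-pH2AX(S139)-cryptate/anti-H2AX-d2 detection after 24 hr at room temperature; emissions 665 and 620 nm.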

[16] = qHTS RealTime-Glo MT Cell Viability Assay in HEK293 cells - 32 hour (AID 1224868); note: nearly all actives have a fitted effect of over 50% in size; note: potency is the fitted concentration of half-maximal effect
Procedure, shortened: as §5

[17] = qHTS RealTime-Glo MT Cell Viability Assay in HepG2 cells - 8 hour (AID 1224873); note: nearly all actives have a fitted effect of over 55% in size; note: potency is the fitted concentration of half-maximal effect
Procedure, shortened: as §4

[18] = qHTS assay to identify small molecule antagonists of the estrogen related receptor (ERR) signaling pathway from Tox21 library (AID 1224848)
Procedure, shortened: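 Cells: ERR line, 2,000/well; 6 h preincubation 37 C/5% CO2. Cpd in DMSO via pin tool; 18 h, 37 C. ONE-Glo, 30 min RT, luminescence.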

[19] = qHTS assay to identify small molecule agonists of the estrogen related receptor (ERR) signaling pathway from Tox21 library (AID 1224849; calls by dose curve; note: nearly all actives have a fitted effect of over 15% in size); details: ERR reporter cell line, ONE-Glo luciferase, 18 h; at 92.4 µM (top of the series)
Procedure, shortened: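 Agonist signal is luciferase luminescence from an ERR reporter cell line treated 18 h at 37 C with DMSO-dissolved compounds, read 30 min after ONE-Glo addition at room temperature.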

SMILES | Potency [1] | Potency [2] | Potency [3] | Potency [4] | Potency [5] | Potency [6] | Potency [7] | Potency [8] | Potency [9] | Potency [10] | Potency [11] | Potency [12] | Potency [13] | Potency [14] | Potency [15] | Potency [16] | Potency [17] | Potency [18] | activity change, positive = activation [19] | max response [10]
COc1ccc(CCN(C)CCCC(C#N)(c2ccc(OC)c(OC)c2)C(C)C)cc1OC (stereo not drawn) | inactive | inactive | inactive | inactive | inactive | inactive | – | – | – | – | – | – | – | – | – | – | – | – | – | –
CCCCCCCCCCCCCC[P+](CCCC)(CCCC)CCCC | 3.99 µM (active) and 31.8 µM (active) | inactive | 13.7 µM (active) and 17.4 µM (active) | 12.2 µM (active) and 17.4 µM (active) | 21.8 µM (active) and 19.5 µM (active) | 12.2 µM (active) and 17.4 µM (active) | 21.8 µM (active) and 13.8 µM (active) | 21.8 µM (active) and 11 µM (active) | 5.46 µM (active) and 549 nM (active) | 137 nM (active) and 174 nM (active) | 21.8 µM (active) and 12.3 µM (active) | 21.8 µM (active) and 15.5 µM (active) | 19.4 µM (active) and 17.4 µM (active) | inactive | – | – | – | – | – | –
CCCCCCCCCCCCc1ccccc1O | 55.9 µM (active) and 40.1 µM (active) | inactive | 43.1 µM (active) and 34.7 µM (active) | 43.1 µM (active) and 38.9 µM (active) | inactive and 21.9 µM (active) | 43.1 µM (active) and 38.9 µM (active) | – | inactive and 49 µM (active) | 43.1 µM (active) and 43.6 µM (active) | 48.3 µM (active) and 49 µM (active) | inactive and 43.6 µM (active) | 17.4 µM (active) | 48.3 µM (active) and 21.9 µM (active) | inactive | 55.9 µM (active) and 40.1 µM (active) | 48.3 µM (active) and 49 µM (active) | inactive and 34.7 µM (active) | – | – | –
CC(C)(C)c1ccc(O)c(C(C)(C)C)c1 | 89.4 µM (active) | inactive | 24.4 µM (active) and 34.7 µM (active) | 21.8 µM (active) and 34.7 µM (active) | 48.8 µM (active) and 43.6 µM (active) | 24.4 µM (active) and 34.7 µM (active) | – | inactive | 34.5 µM (active) | 38.7 µM (active) | – | 48.8 µM (active) and 43.6 µM (active) | – | inactive | – | 38.7 µM (active) | 38.9 µM (active) | 54.3 µM (active) and 61.1 µM (active) | -41% (inactive) and -33.5% (inactive) | -25% (inactive)
CC1COc2c(N3CCN(C)CC3)c(F)cc3c(=O)c(C(=O)O)cn1c23 (stereo not drawn) | inactive | inactive | inactive | inactive | inactive | inactive | – | – | – | – | – | inactive | – | – | inactive | – | – | – | – | –
Oc1c(Cl)cc(Cl)cc1Sc1cc(Cl)cc(Cl)c1O | – | inactive and 27.5 µM (active) | 49.1 µM (active) and 43.6 µM (active) and inactive | – | 44.4 µM (active) and 43.6 µM (active) and inactive | 49.1 µM (active) and 43.6 µM (active) and inactive | inactive | inactive | inactive | 17.4 µM (active) and 22.2 µM (active) and 13.8 µM (active) | – | 39.5 µM (active) and 43.6 µM (active) and inactive | – | inactive | inactive | – | inactive | – | – | –
CCn1c2ccccc2c2cc(N)ccc21 | inactive | inactive | inactive | inactive | inactive | inactive | inactive | inactive | inactive | – | inactive | inactive | inactive | inactive | – | inactive | inactive | 34 µM (active) | – | -18.5% (inactive) and -3.18% (inactive) and -13.8% (inactive)
Nc1ccc2cc3ccccc3cc2c1 | inactive | inactive | inactive | inactive | inactive | inactive | – | inactive | inactive | – | inactive | inactive | inactive | inactive | inactive | – | inactive | – | – | -15.8% (inactive) and 6.47% (inactive)
Nc1cc(S(=O)(=O)O)cc2cc(S(=O)(=O)O)cc(O)c12 | inactive | inactive | inactive | inactive | inactive | inactive | inactive | inactive | inactive | – | – | inactive | inactive | inactive | – | inactive | – | – | – | -12.9% (inactive)
